Source: PMC5700166
Numbering of substitutions follows the chain as printed.

Experiments:
Assay in all cases: protein-binding microarray (PBM); PBM: ~300 nM protein, 6 mM HEPES pH 7.8, 80 mM KCl, 0.5 mM EDTA, 0.5 mM EGTA, 6% glycerol, 35 ng/ul poly-dIdC, 1% milk, 1 h, room temperature; Ap Aiptasia and Nv Nematostella (sea anemones) / Co Capsaspora / Aq Amphimedon (sponge) / Dm Drosophila / Hu human; RHD is the Rel homology domain; high values mean tight binding
Conditions in all cases: dsDNA, one strand shown
GST-Ap-NF-kB RHD = molecular target: T1, GST-Ap-NF-kB RHD (Exaiptasia pallida (Aiptasia), UniProt A0A913YAJ5 2-422)
T1 sequence: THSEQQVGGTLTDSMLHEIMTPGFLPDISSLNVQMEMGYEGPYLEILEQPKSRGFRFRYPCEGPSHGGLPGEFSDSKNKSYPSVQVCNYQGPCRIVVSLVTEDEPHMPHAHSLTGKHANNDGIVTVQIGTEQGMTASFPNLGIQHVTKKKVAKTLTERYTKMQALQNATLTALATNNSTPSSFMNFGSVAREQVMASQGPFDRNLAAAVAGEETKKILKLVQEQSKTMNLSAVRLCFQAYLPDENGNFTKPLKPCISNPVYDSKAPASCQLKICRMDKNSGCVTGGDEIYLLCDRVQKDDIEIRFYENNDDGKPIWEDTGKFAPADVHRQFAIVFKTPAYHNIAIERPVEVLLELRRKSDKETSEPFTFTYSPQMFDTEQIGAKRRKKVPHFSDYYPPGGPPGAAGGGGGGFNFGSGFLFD

[1] = molecular target: T2, GST-Nv-NF-kB (Cys allele) (Nematostella vectensis, UniProt E5G601 2-411)
T2 sequence: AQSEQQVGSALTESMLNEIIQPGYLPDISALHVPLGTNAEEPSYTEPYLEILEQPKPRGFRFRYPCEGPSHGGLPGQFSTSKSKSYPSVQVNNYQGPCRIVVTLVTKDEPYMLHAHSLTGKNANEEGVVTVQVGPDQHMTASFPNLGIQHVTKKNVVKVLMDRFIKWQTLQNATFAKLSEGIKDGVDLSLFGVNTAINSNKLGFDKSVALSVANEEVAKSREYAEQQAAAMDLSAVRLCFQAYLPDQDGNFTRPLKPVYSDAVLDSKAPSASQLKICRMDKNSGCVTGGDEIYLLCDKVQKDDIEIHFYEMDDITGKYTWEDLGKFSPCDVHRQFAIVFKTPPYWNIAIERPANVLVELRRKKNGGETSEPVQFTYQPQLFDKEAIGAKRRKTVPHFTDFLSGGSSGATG

[2] = molecular target: T3, GST-Nv-NF-kB (Ser allele) (Nematostella vectensis, UniProt A7UNT2 2-411)
T3 sequence: T2 sequence with Q21R, C66S, S207N, E215Q, V217A, E225K, A268E, D399E

GST-Co-NF-kB = molecular target: T4, GST-Co-NF-kB (Capsaspora owczarzaki, UniProt F1ARL5 200-546)
T4 sequence: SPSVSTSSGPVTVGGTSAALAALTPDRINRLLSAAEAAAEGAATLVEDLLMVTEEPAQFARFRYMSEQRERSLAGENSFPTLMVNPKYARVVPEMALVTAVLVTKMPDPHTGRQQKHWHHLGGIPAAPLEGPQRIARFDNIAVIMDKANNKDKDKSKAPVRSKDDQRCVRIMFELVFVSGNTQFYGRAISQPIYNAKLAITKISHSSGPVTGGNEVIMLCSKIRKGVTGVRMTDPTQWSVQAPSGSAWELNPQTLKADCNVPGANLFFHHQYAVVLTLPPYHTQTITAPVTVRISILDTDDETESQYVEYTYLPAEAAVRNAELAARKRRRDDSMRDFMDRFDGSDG

GST-Dm-Relish = molecular target: T5, GST-Dm-Relish (Drosophila melanogaster, UniProt Q94527 99-473)
T5 sequence: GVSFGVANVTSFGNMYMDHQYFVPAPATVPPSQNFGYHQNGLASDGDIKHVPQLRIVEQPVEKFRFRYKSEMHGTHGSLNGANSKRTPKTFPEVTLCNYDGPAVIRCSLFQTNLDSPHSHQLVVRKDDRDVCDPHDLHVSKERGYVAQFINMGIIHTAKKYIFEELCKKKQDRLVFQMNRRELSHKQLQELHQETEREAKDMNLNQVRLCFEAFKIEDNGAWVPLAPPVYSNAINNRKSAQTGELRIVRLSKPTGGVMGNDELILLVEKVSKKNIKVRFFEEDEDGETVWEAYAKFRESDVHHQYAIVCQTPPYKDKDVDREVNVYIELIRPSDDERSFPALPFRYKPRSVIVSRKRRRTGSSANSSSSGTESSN

GST-Aq-NF-kB = molecular target: T6, GST-Aq-NF-kB (Amphimedon queenslandica, UniProt A9Y5G7 2-389)
T6 sequence: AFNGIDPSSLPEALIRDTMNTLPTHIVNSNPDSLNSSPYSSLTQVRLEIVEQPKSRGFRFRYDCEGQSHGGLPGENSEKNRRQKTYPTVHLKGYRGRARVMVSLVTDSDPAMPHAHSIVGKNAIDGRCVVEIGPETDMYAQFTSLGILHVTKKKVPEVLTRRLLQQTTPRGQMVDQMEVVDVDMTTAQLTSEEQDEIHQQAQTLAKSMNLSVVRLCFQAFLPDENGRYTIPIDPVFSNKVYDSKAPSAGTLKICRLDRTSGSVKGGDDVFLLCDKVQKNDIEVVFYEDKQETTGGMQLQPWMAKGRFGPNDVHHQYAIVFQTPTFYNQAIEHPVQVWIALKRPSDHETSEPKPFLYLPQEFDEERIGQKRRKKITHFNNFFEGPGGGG

GST-Hu-p50 = GST-Hu-p50 (Homo sapiens, UniProt P19838 7-356)
GST-Hu-p50, sequence (P19838 7-356): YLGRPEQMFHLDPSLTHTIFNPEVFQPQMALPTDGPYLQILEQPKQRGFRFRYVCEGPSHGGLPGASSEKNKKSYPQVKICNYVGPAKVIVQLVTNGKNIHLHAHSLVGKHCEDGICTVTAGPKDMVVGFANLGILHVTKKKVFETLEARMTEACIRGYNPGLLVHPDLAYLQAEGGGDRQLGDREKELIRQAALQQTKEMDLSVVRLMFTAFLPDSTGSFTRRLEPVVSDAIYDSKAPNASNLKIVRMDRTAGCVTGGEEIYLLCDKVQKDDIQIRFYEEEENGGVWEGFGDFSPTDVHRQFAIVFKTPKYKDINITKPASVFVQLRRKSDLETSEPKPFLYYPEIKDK

Sequence | binding signal (GST-Ap-NF-kB RHD) [z-score] | binding signal [1] [z-score] | binding signal [2] [z-score] | binding signal (GST-Co-NF-kB) [z-score] | binding signal (GST-Dm-Relish) [z-score] | binding signal (GST-Aq-NF-kB) [z-score] | binding signal (GST-Hu-p50) [z-score]
CCGATTAACATCAGGGGGATTACTGATGTTAATCGGGTCTTGATTCGCTTGACGCTGCTG | 8.76 | 7.64 | 8.21 | 5.85 | 9.03 | 6.92 | 7.22
CCGATTAACATCAGGGGGAATAATGATGTTAATCGGGTCTTGATTCGCTTGACGCTGCTG | 7.08 | 7.85 | 8.87 | 10.1 | 4.96 | 5.33 | 6.75
CCGATTAACATCACAATCCCCCCTGATGTTAATCGGGTCTTGATTCGCTTGACGCTGCTG | 8.13 | 5.61 | 6.37 | 5.89 | 5.35 | 5.25 | 6.19
CCGATTAACATCAACGAATCCCCTGATGTTAATCGGGTCTTGATTCGCTTGACGCTGCTG | 6.25 | 6.07 | 8.58 | 2.93 | 4.84 | 3.82 | 5.69
CCGATTAACATCAAGGGGTTTTCTGATGTTAATCGGGTCTTGATTCGCTTGACGCTGCTG | 7.68 | 7.5 | 6.68 | 1.68 | 7.2 | 6.95 | 6.56
CCGATTAACATCAAAAATCTCCCTGATGTTAATCGGGTCTTGATTCGCTTGACGCTGCTG | 3.7 | 6.51 | 6.86 | 3.4 | 2.94 | 6.14 | 4.72
CCGATTAACATCAGGGGGGTAACTGATGTTAATCGGGTCTTGATTCGCTTGACGCTGCTG | 5.83 | 4.16 | 4.34 | 6.37 | 4.31 | 4.37 | 4.07
CCGATTAACATCAGGGGGGATTATGATGTTAATCGGGTCTTGATTCGCTTGACGCTGCTG | 8.28 | 6.89 | 7.27 | 7.08 | 6.91 | 6.21 | 6.82
CCGATTAACATCAATTATCCCCCTGATGTTAATCGGGTCTTGATTCGCTTGACGCTGCTG | 6.74 | 5.48 | 6.6 | 7.87 | 4.31 | 5.15 | 5.52
CCGATTAACATCAAACTTCCCCATGATGTTAATCGGGTCTTGATTCGCTTGACGCTGCTG | 6.34 | 7.12 | 7.9 | 7.04 | 5.5 | 6.28 | 5.87
CCGATTAACATCAGGGGGGAACCTGATGTTAATCGGGTCTTGATTCGCTTGACGCTGCTG | 7.52 | 5.48 | 6.89 | 8.57 | 5.48 | 6.03 | 6.02
CCGATTAACATCAAGGTTCCCCCTGATGTTAATCGGGTCTTGATTCGCTTGACGCTGCTG | 8.03 | 6.89 | 7.86 | 9.24 | 5.67 | 5.62 | 5.92
CCGATTAACATCAAAACTCCCCGTGATGTTAATCGGGTCTTGATTCGCTTGACGCTGCTG | 7.7 | 6.47 | 6.9 | 5.87 | 7.5 | 6.24 | 5.74
CCGATTAACATCAAAAAGCCCCCTGATGTTAATCGGGTCTTGATTCGCTTGACGCTGCTG | 7.94 | 9.31 | 7.92 | 3.86 | 9.41 | 8.57 | 7.23
CCGATTAACATCACGGGGATCCCTGATGTTAATCGGGTCTTGATTCGCTTGACGCTGCTG | 8.72 | 5.48 | 5.51 | 4.27 | 9.65 | 5.88 | 4.51
CCGATTAACATCAAATTTCCCGATGATGTTAATCGGGTCTTGATTCGCTTGACGCTGCTG | 3.04 | 4.4 | 3.94 | 4.24 | 2.2 | 4.21 | 3.9
CCGATTAACATCAGGGGGTAACATGATGTTAATCGGGTCTTGATTCGCTTGACGCTGCTG | 4.79 | 3.69 | 4.43 | 7.22 | 2.49 | 3.72 | 4.06
CCGATTAACATCAAATTCCCATGTGATGTTAATCGGGTCTTGATTCGCTTGACGCTGCTG | 2.41 | 4.08 | 4.15 | 1.96 | 3.99 | 2.58 | 3.09
CCGATTAACATCACGTGATTCCCTGATGTTAATCGGGTCTTGATTCGCTTGACGCTGCTG | 2.22 | 2.38 | 2.58 | 1.63 | 8.61 | 3.33 | 1.11
CCGATTAACATCACTACCCCCCCTGATGTTAATCGGGTCTTGATTCGCTTGACGCTGCTG | 3.87 | 3.41 | 2.74 | 5.59 | 3.94 | 3.4 | 3.52
CCGATTAACATCATAAACCCCCATGATGTTAATCGGGTCTTGATTCGCTTGACGCTGCTG | 5.78 | 4.95 | 5.67 | 2.59 | 7.12 | 4.77 | 6.3
CCGATTAACATCAGGGAAAACAATGATGTTAATCGGGTCTTGATTCGCTTGACGCTGCTG | 3.05 | 4.96 | 6.37 | 5.48 | 1.47 | 3.34 | 3.66
CCGATTAACATCAGAATTCCCCATGATGTTAATCGGGTCTTGATTCGCTTGACGCTGCTG | 8.83 | 10.3 | 9.9 | 7.04 | 6.72 | 6.99 | 6.62
